Rows were chosen to be rich in hits. Some 7.9% of all compounds tested hit in one or more screens of this group.
Marburg entry inh: qHTS for inhibitors of binding or entry into cells for Marburg Virus. hit rate 1.8% among 300,000. Marburg virus pseudotyped entry inhibition, cell reporter. AID 540276, 2011. Potency, µM (series often up to 37.8 µM), inactives show at the highest dose activity change, negative = inhibition, hits mostly inhibitors; calls by dose curve; tested in HEK293 cells; also: potency is read from the fitted curve at half-maximal effect
HCMV antiviral: qHTS Assay for inhibitors of the human cytomegalovirus (HCMV) | HFF cells, HCMV-luciferase reporter, 72 h; stronger effect = lower value | activity change, negative = inhibition, % at 57.5 µM | hit rate 4.5% among 410,000 | AID 1259415, 2018; in the data active = activity change below about -60%; inconclusive = no clear call, values can overlap the other calls; inactive = above about -39%
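Cell-based, HFFs, 1000 cells/well, 16 h 37C; cpds in DMSO + HCMV-luc, MOI 1 PFU/cell; 72 h 37C; OneGlo luminescence after 5 min RT; norm. to buffer vs Salinomycin 10uM.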
LASV entry inh: qHTS for Inhibitors of binding or entry into cells for Lassa Virus. hit rate 1.2% among 300,000. AID 540256, 2011. Potency, µM (series often up to 37.9 µM), for the others: at the highest dose activity change, negative = inhibition, most hits filed as inhibitors. Lassa virus pseudotype entry inhibition, cell reporter; calls by dose curve; tested in HEK293 cells; also: potency is read from the fitted curve at half-maximal effect; nearly all actives have a fitted effect of over 50% in size
FMDV inh: High Throughput Screening for Foot and Mouth Disease Virus Antivirals | hit rate 1.2% among 410,000 | Potency, µM (doses to about 57.9 µM), for the others: at the highest dose activity change, negative = inhibition, usual class: inhibitors | FMDV antiviral cell-based qHTS; calls by dose curve; tested in HEK293T cells; also: read-out not given here; potency is read from the fitted curve at half-maximal effect; nearly all actives have a fitted effect of over 45% in size
HCV inh: qHTS Assay for Inhibitors of Hepatitis C Virus (HCV) | Huh7.5.1 HCVcc-Cre infection, luciferase reporter, 44 h | Potency, µM (highest dose often 41.8 µM), without a hit: at the highest dose activity change, negative = inhibition, hits mostly inhibitors | hit rate 3.4% among 340,000 | AID 651820, 2012; active = well fitted inhibition curve with a large enough effect; inconclusive = small, poorly fitted or top-dose-only effect, or another doubt; inactive = no such curve, though single readings can be large or run the other way; also: potency is read from the fitted curve at half-maximal effect
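1,000 cells/well; 4 h culture; + compound; + HCVcc-Cre (~0.5 moi); 44 h; luciferase substrate, RT 15 min; read 15 sec.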
* marks the source's active call; other numbers are inactive results; [ ] = remark or other dose. % is scaled to controls: 0 for no effect and ±100 for the full control effect.

For COc1ccc(-c2noc(N3CCC(C(=O)N4CCN(c5ccccc5F)CC4)CC3)n2)cc1 the results were HCMV antiviral -3.7, LASV entry inh -10.9%[46.1 µM] and FMDV inh 11.2µM*.
For O=C(CCl)NCCCN(C(=O)C(Cl)Cl)c1ccc([N+](=O)[O-])cc1 the results were HCMV antiviral -103.2*, FMDV inh -29.2% and HCV inh inconclusive.
Screening Cc1ccc(NC(=O)CCCOc2ccccc2)cc1S(=O)(=O)N1CCOCC1 returned HCMV antiviral -12.6, FMDV inh -21.3% and HCV inh inconclusive.
For CN1CCCC(C(=O)Nc2cccc(Cl)c2)CC1 (stereo not given) the results were HCMV antiviral -8.8 and FMDV inh -15.7%.
Screening O=C(Nc1ccc(N2CCCCC2)cc1)c1ccc(F)cc1F returned Marburg entry inh inconclusive, HCMV antiviral -34.8, LASV entry inh 10µM*, FMDV inh -10.7% and HCV inh -6.7%.
For CC(=O)N1CCN(c2nc(-c3cccs3)nc3ccccc23)CC1 the results were Marburg entry inh inconclusive, HCMV antiviral 15.4, LASV entry inh inconclusive, FMDV inh -12.8% and HCV inh 11.2µM*.
O=C(Nc1ccc(N2CCCC2)cc1)c1ccccc1F was read as Marburg entry inh inconclusive, HCMV antiviral 30.0, LASV entry inh -26.1%, FMDV inh 21.4% and HCV inh inconclusive.
For Cc1cc2cc3c(cc2nc1SCC(=O)N1CCCC1)OCCO3 the results were Marburg entry inh inconclusive, HCMV antiviral -60.6*, LASV entry inh -7.0%, FMDV inh 3.5% and HCV inh -27.5%.
Cc1ccc(CS/C(Nc2ccccc2C)=C(\C#N)C(=O)NCc2ccco2)c(C)c1 was read as Marburg entry inh inconclusive, HCMV antiviral -21.7, LASV entry inh 3.66µM*, FMDV inh -27.2% and HCV inh -5.3%.
For CN(C)c1ccc(-c2nc3ccccc3c(=O)[nH]2)cc1 the results were HCMV antiviral 1.9, FMDV inh -59.0% and HCV inh -4.5%.
For O=C1[C@H]2[C@@H]3[C@@H](O)[C@H](O)CC(=NOCc4ccccc4)[C@H]3CC[C@H]2C(=O)N1Cc1ccc2c(c1)OCO2 the results were Marburg entry inh -37.8%[14.2 µM] and LASV entry inh -19.0%[14.3 µM].
CC[C@@]1(C)Cc2c(sc3c2c(=O)n(C)c2nnc(SCc4ccc5c(c4)OCO5)n32)CO1 was read as Marburg entry inh -16.7%.
`Cn1c(=O)c2c(nc(NCc3ccco3)n2CCc2ccccc2)n(C)c1=O` gave Marburg entry inh inconclusive, HCMV antiviral inconclusive, LASV entry inh -17.2%, FMDV inh 20µM* and HCV inh inconclusive.
CC(C)N1CCC(N2CCN(C/C=C/c3ccc(F)cc3)CC2CCO)CC1 (stereo not given) was read as Marburg entry inh inconclusive, HCMV antiviral 11.6, LASV entry inh inconclusive, FMDV inh -10.4% and HCV inh 10µM*.
For CN(C)c1cccc(Nc2cc3c(cn2)cc(-c2cnn(C)c2)n3C)c1 the results were HCMV antiviral -31.9.
For Cc1csc(-c2cc(C(=O)NCc3ccc(F)cc3)n[nH]2)c1 the results were HCMV antiviral -64.1* and FMDV inh 11.8%.
For CCCCCn1c(=O)[nH]c2cc(C(=O)Nc3cc(OC)cc(OC)c3)ccc2c1=O the results were Marburg entry inh 16.6%[46.1 µM], HCMV antiviral -3.8, LASV entry inh -0.1%[46.1 µM] and FMDV inh -24.7%.
Screening CC(C)c1ccc(Nc2cc3c(cn2)cc(-c2ccccc2)n3C)cc1 returned HCMV antiviral -21.3.
O=C(Nc1sc2c(c1C(=O)Nc1ccc(Cl)cc1)CCCC2)c1cccs1 was read as HCMV antiviral 8.7, LASV entry inh -1.2%[46.1 µM] and FMDV inh inconclusive.
`CC1CCCN(CCCNC(=O)Cn2ncc3c([nH]c4ccccc43)c2=O)C1` (stereo not given) gave HCMV antiviral 29.4, LASV entry inh 16.2%[46.1 µM] and FMDV inh -17.1%.
`Cc1cccc(/C=C2\Sc3ccc(C(=O)NCC4CCCO4)cc3N(C)C2=O)c1` (stereo not given) gave Marburg entry inh 7.08µM*, HCMV antiviral -27.0, LASV entry inh inconclusive, FMDV inh -25.3% and HCV inh inconclusive.
For Cc1ccc(-c2c[n+](CC(=O)Nc3nc(-c4ccccc4)cs3)c3n2CCC3)cc1 the results were Marburg entry inh -22.9%[46.1 µM], HCMV antiviral 16.9, LASV entry inh 0.2%, FMDV inh -11.3% and HCV inh 6.31µM*.
`CCc1cccc(NCc2ccccc2-c2nnc(-c3ccccc3Cl)o2)c1` gave Marburg entry inh 19.4%[46.1 µM], HCMV antiviral 31.2, LASV entry inh inconclusive and FMDV inh 53.1%.
COC(=O)c1ccc(/C=C(\C#N)C(=O)NC(C)c2ccccc2)cc1 (stereo not given) was read as Marburg entry inh 5.3%, HCMV antiviral -95.4*, FMDV inh inconclusive and HCV inh 11.2µM*.
For CC1=C(Br)C2=C(CC1)NC(=O)/C2=N\N1C(=O)C2CCCCC2C1=O (stereo not given) the results were Marburg entry inh -17.8%.
`Cc1ccc(N(CCC#N)C(=O)CCl)cc1C` gave Marburg entry inh 7.08µM*, HCMV antiviral -100.1*, LASV entry inh 7.94µM*, FMDV inh 28.2µM* and HCV inh 10µM*.
For COc1cc(Br)cc(/C=N/NC(=O)Cc2ccc(C(F)(F)F)cc2[N+](=O)[O-])c1O the results were Marburg entry inh inconclusive, HCMV antiviral -102.1*, LASV entry inh inconclusive, FMDV inh -22.8% and HCV inh inconclusive.
Screening CCOC(=O)C1CCN(c2cc3c(cc2NC(=O)c2ccc(Cl)cc2)n(C)c(=O)n3C)CC1 returned Marburg entry inh 8.5%[46.1 µM], HCMV antiviral 8.7, LASV entry inh -0.8%[46.1 µM] and FMDV inh 3.5%.
Screening CCN(CC)CC#CC(OC)(c1ccccc1)c1ccccc1 returned Marburg entry inh inconclusive, HCMV antiviral -63.1*, LASV entry inh inconclusive, FMDV inh inconclusive and HCV inh 13.1%.
Screening CCCNC(=O)OCc1cccnc1Sc1ccc(C)cc1 returned Marburg entry inh inconclusive, HCMV antiviral 53.8, LASV entry inh 10µM*, FMDV inh 45.8% and HCV inh 5.4%.
`O/C(=C\c1ccc2ccccc2n1)c1ccc(O)cc1O` gave Marburg entry inh 7.08µM*, HCMV antiviral 51.5, LASV entry inh inconclusive, FMDV inh -85.6% and HCV inh -28.2%.

Screening data as filed in PubChem.
